# Assay results from PubChem BioAssay (NCATS).
# Inconclusive results are not listed. Entries that show only a call come without a potency. Calls of active or inactive are those of the source. Calls follow the shape of the full dose curve.
# Assay: qHTS assay for small molecule disruptors of the mitochondrial membrane potential - 5 hr assay (AID 651755); also: nearly all actives have a fitted effect of over 40% in size
# Settings: JC-1-type ratio dye; series mostly up to 92.2 µM
# Source text: National Center for Advancing Translational Sciences [NCATS]
# NIH Chemical Genomics Center [NCGC]
# National Institutes of Environmental Health Sciences [NIEHS]
# National Toxicology Program [NTP]
# Mitochondrial membrane potential (MMP), one of the parameters for mitochondrial function, is generated by mitochondrial electron transport chain that creates an electrochemical gradient by a series of redox reactions. This gradient drives the synthesis of ATP, a crucial molecule for various cellular processes. Measuring MMP in living cells is commonly used to assess the effect of chemicals on mitochondrial function. […] The dye accumulates in the mitochondria of healthy cells as aggregates, with red fluorescence. The mitochondrial potential collapses and the dye can no longer accumulate in the mitochondria and remains in the cytoplasm in monomers, with green fluorescence.
# 2,000 HepG2 cells in 5 uL/well were dispensed into black, clear-bottom 1536-well plates using a Multidrop Combi (Thermo Scientific) dispenser. The assay plates were incubated overnight at 37C to allow cells to attach to the wells, followed by the transfer of 23 nL compound or DMSO vehicle by a pin tool (Kalypsys). The plates were incubated for 5 hr at 37C and 5% CO2, followed by the addition of 5 uL of 2X Mito-MPS dye (BD Biosciences) into each well using Flying Reagent Dispenser (Aurora Discovery) and then following 30 min incubation at 37C. Fluorescence intensity (490nm excitation and 535nm emission for monomers; and 540nm excitation and 590nm emissions for aggregates) was measured using an Envision plate reader.
row,SMILES,Potency
1,Cc1cc(C)cc(N)c1,inactive
2,Cc1cccc(Br)c1,inactive
3,CCCCCCC(=O)O,inactive
4,CCOC(C)(C)C,inactive
5,CC(C)N(C)C,inactive
6,CCCCCCCCC/C=C/CC1CC(=O)OC1=O (stereo not given),inactive
7,CCc1ccccc1O,inactive
8,CC(=O)CCc1ccccc1,inactive
9,CCc1ccccc1,inactive
10,CN(C)CCCCl,inactive
11,CC(C)CCOC(=O)/C=C/c1ccccc1,inactive
12,Cc1ccc(C)c(O)c1,inactive
13,CSc1ccc(C=O)cc1,inactive
14,Cc1ccccc1C=O,inactive
15,Cc1ccco1,inactive
16,CCCCCCCCN,inactive
17,CCCCC(CC)C(=O)O (stereo not given),inactive
18,CC(O)COC(C)(C)C (stereo not given),inactive
19,NC(N)=S,inactive
20,CCCCC(CC)COC(=O)CCCCC(=O)OCC(CC)CCCC (stereo not given),inactive

row,SMILES,Potency
1,CCOCCO,inactive
2,CCCC(Cl)CCCC(Cl)CCC(Cl)CCC(Cl)CCC(Cl)CCCC(Cl)CCC (stereo not given),inactive
3,O=[N+]([O-])c1ccccc1CCO,inactive
4,O=C(Cl)c1cccc([N+](=O)[O-])c1,inactive
5,CC(=O)c1ccccn1,inactive
6,Nc1nc(-c2ccccc2)cs1,inactive
7,CC(=O)Nc1ccccc1C,inactive
8,Cc1ccc(N(C)C)cc1,inactive
9,Cc1ccc(C(C)(C)C)cc1,inactive
10,Cc1ccc(C(=O)O)cc1,inactive
11,COc1cccc(N)c1,inactive
12,CC(C)=C1CCC(C)CC1=O (stereo not given),inactive
13,O=Cc1ccccc1Cl,inactive
14,Cc1cccc2sc(N)nc12,inactive
15,CC/C=C1/OC(=O)c2ccccc21,inactive
16,c1ccc2n[nH]nc2c1,inactive
17,O=C(O)c1cccc([N+](=O)[O-])c1,inactive
18,CCCC=O,inactive
19,ICCc1ccccc1,inactive
20,NCCCCCCN,inactive
